High-throughput results: PubChem, several laboratories
BoNT-F LC inh = blocks Botulinum neurotoxin F light chain protease | inhibition, % at 10 µM | Multiplex microsphere protease cleavage assay, flow cytometry | hit rate 0.22% among 360,000; in the data active = inhibition above about 35%, passing the limit was not always enough; inconclusive = no clear call, values can overlap the other calls; also: plate controls were buffer without enzyme for full effect and enzyme alone for no effect
FBA Mtb inh = Mtb fructose-bisphosphate aldolase inhibition. hit rate 2.3% among 360,000. inhibition, % at 1 µM. purified M. tuberculosis FBA, fluorescence read-out. AID 588726. P9WQA3; in the data active = inhibition above about 27%;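 also: 0% = vehicle and 100% = reference inhibitor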
Target sequence (P9WQA3 whole entry, looked up): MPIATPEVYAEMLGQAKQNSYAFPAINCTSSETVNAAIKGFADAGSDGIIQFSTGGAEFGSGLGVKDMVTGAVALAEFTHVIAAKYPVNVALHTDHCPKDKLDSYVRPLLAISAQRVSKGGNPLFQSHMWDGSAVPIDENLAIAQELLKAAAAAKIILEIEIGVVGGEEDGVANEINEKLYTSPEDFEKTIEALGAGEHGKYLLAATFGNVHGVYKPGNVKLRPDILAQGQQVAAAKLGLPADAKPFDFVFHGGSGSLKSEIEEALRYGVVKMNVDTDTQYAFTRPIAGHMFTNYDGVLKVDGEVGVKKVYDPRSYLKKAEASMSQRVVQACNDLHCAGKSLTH
GDH-TPI inh = counter-screen for M. tuberculosis FBA inhibitors: GDH-TPI coupled enzymes. GDH-TPI coupled enzyme counterscreen, NADH absorbance. inhibition, % at 4.8 µM. hit rate 1.2% among 360,000. AID 588335; in the data active = inhibition above about 30%;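 also: 0% = DMSO wells and 100% = wells lacking the enzyme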
Anthrax LF inh2 = anthrax lethal factor protease inhibition; multiplex microsphere protease cleavage assay, LF; P15917; hit rate 0.12% among 360,000; inhibition, % at 10 µM; also: plate controls were buffer without enzyme for full effect and enzyme alone for no effect
Autofluor counter = flagged as autofluorescent in microsphere protease counterscreen; compound autofluorescence counterscreen, microsphere flow cytometry; active compounds read high; fluorescence intensity (concentration not given with the values); hit rate 3.1% among 360,000; AID 624483; in the data active = fluorescence intensity above about 16000; inconclusive = no clear call, values can overlap the other calls
BoNT-A LC inh2 = BoNT A light chain protease inhibition; AID 588499; inhibition, % at 10 µM; hit rate 0.17% among 360,000; multiplex microsphere protease substrate cleavage, flow cytometry; also: plate controls were buffer without enzyme for full effect and enzyme alone for no effect
* hit, by the source's call. Sampled rows, rich in hits. Any-hit rate of the full collection: about 6.6%. Rule as the data show it, unless noted: active = inhibition above about 30%; inconclusive = no clear call, values can overlap the other calls; inactive = below that.

Screening COc1ccc(/C=c2\sc3nc(-c4ccccc4OC)nn3c2=O)c(OC)c1 returned BoNT-F LC inh 8, FBA Mtb inh 1, GDH-TPI inh 18, Anthrax LF inh2 -19, Autofluor counter 7220 and BoNT-A LC inh2 2.
For CCOc1ccc(/C=N/NC(=O)Nc2ccccc2)cc1 the results were BoNT-F LC inh -5, FBA Mtb inh 0, GDH-TPI inh 1, Anthrax LF inh2 -1, Autofluor counter 4664 and BoNT-A LC inh2 0.
`CNC(=O)NC(=O)C(C)OC(=O)c1oc2ccccc2c1CSc1ccc(Cl)cc1` (stereo unspecified) gave BoNT-F LC inh 0, FBA Mtb inh -1, GDH-TPI inh 9, Anthrax LF inh2 -1, Autofluor counter 2041 and BoNT-A LC inh2 1.
For COC(=O)C(CCSC)NC(=O)c1cn(-c2ccc(OC)cc2)c(=O)c2ccccc12 (stereo unspecified) the results were BoNT-F LC inh 36*, FBA Mtb inh 1, GDH-TPI inh 10, Anthrax LF inh2 -8, Autofluor counter 4029 and BoNT-A LC inh2 -1.
Screening CNC(=O)c1cc2c(=O)n3cccc(C)c3nc2n(C(C)C)c1=N returned BoNT-F LC inh 6, FBA Mtb inh active, GDH-TPI inh 7, Anthrax LF inh2 -5, Autofluor counter 9028 and BoNT-A LC inh2 1.
`COc1ccc2nc(NC(=O)CSc3nc(SC)ns3)sc2c1` gave BoNT-F LC inh 1, FBA Mtb inh 0, GDH-TPI inh 9, Anthrax LF inh2 -2, Autofluor counter 2722 and BoNT-A LC inh2 0.
For O=C(Nc1ccc2oc(-c3ccccc3)nc2c1)C1CCCO1 (stereo unspecified) the results were BoNT-F LC inh -30, FBA Mtb inh active, GDH-TPI inh 12, Anthrax LF inh2 -2, Autofluor counter 2092 and BoNT-A LC inh2 -2.
For COc1ccc(/C=C/C(=O)c2ccc(O)cc2)cc1CN1CCOCC1 the results were BoNT-F LC inh -1, FBA Mtb inh 1, GDH-TPI inh 24, Anthrax LF inh2 0, Autofluor counter 2340 and BoNT-A LC inh2 1.
CCOc1ccc(C(C)(C)C)cc1S(=O)(=O)Nc1ccncc1 was read as BoNT-F LC inh -24, FBA Mtb inh 0, GDH-TPI inh 7, Anthrax LF inh2 12, Autofluor counter 4077 and BoNT-A LC inh2 3.
O=C(Oc1ccccc1)N1CCN(c2ccccc2F)CC1 was read as BoNT-F LC inh 38*, FBA Mtb inh 1, GDH-TPI inh -3, Anthrax LF inh2 -1, Autofluor counter 3580 and BoNT-A LC inh2 -2.
`Cc1ccc2[nH]c(C)c(/C=N/Nc3nc4ccccc4s3)c2c1` gave BoNT-F LC inh -25, FBA Mtb inh 1, GDH-TPI inh 38*, Anthrax LF inh2 -2, Autofluor counter 10535 and BoNT-A LC inh2 -1.
CC1=C(C(=O)Nc2ccccn2)C(c2ccc(Cl)cc2)NC(=S)N1 (stereo unspecified) was read as BoNT-F LC inh -2, FBA Mtb inh 19, GDH-TPI inh -3, Anthrax LF inh2 -2, Autofluor counter 4490 and BoNT-A LC inh2 0.
Screening CCCCn1c(N)c(N(CC)C(=O)c2ccc(C#N)cc2)c(=O)[nH]c1=O returned BoNT-F LC inh 2, FBA Mtb inh 0, GDH-TPI inh 5, Anthrax LF inh2 -8, Autofluor counter 3501 and BoNT-A LC inh2 -2.
`Cc1ccc(OCC(=O)Nc2ccc3c(c2)nc2n3CCOC2)cc1` gave BoNT-F LC inh -1, FBA Mtb inh 0, GDH-TPI inh 5, Anthrax LF inh2 -11, Autofluor counter 20169* and BoNT-A LC inh2 inconclusive.
For C/C=N/NC(=O)CCNC(=O)c1ccccc1 the results were BoNT-F LC inh -3, FBA Mtb inh 0, GDH-TPI inh -7, Anthrax LF inh2 0, Autofluor counter 2199 and BoNT-A LC inh2 0.
`CCCOc1cccc(C(=O)N(Cc2ccc(OC)c(OC)c2)C2CCS(=O)(=O)C2)c1` (stereo unspecified) gave BoNT-F LC inh -3, FBA Mtb inh 2, GDH-TPI inh -1, Anthrax LF inh2 -2, Autofluor counter 23243* and BoNT-A LC inh2 -1.
`CCN1CCN(c2cc(C)c3cc(NC(=O)CCC(=O)N4CCN(c5ccccc5)CC4)ccc3n2)CC1` gave BoNT-F LC inh 0, FBA Mtb inh 25, GDH-TPI inh 5, Anthrax LF inh2 2, Autofluor counter 5776 and BoNT-A LC inh2 0.
Cc1nn(Cc2ccc(C(=O)N3N=C(C(F)F)CC3(O)C(F)F)o2)c(C)c1[N+](=O)[O-] (stereo unspecified) was read as BoNT-F LC inh 3, FBA Mtb inh -1, GDH-TPI inh 6, Anthrax LF inh2 1, Autofluor counter 2100 and BoNT-A LC inh2 0.
Screening COc1cc(/C=N/NC(=O)c2cccnc2)cc(Br)c1O returned FBA Mtb inh 2 and GDH-TPI inh 44*.
For COCCOC(=O)c1c(N)n(Cc2ccc(OC)cc2)c2nc3ccccc3nc12 the results were BoNT-F LC inh 12, FBA Mtb inh 171*, GDH-TPI inh 12, Anthrax LF inh2 0, Autofluor counter 4407 and BoNT-A LC inh2 3.
Screening CCCOc1ccc(NC(=O)C2CC(=O)N/C(=N/N=C(C)/C=C/c3ccc(N(C)C)cc3)S2)cc1 (stereo unspecified) returned BoNT-F LC inh -16, FBA Mtb inh -3, GDH-TPI inh 32*, Anthrax LF inh2 -6, Autofluor counter 10003 and BoNT-A LC inh2 -2.
CCOC(=O)c1sc(NC(=O)CSc2ncn[nH]2)c(C#N)c1C was read as BoNT-F LC inh -10, FBA Mtb inh -1, GDH-TPI inh 31*, Anthrax LF inh2 -1, Autofluor counter 6271 and BoNT-A LC inh2 0.
`NS(=O)(=O)c1ccc(NC(=S)NC(=O)/C=C/c2ccco2)cc1` gave BoNT-F LC inh 3, FBA Mtb inh 1, GDH-TPI inh 20, Anthrax LF inh2 0, Autofluor counter 2543 and BoNT-A LC inh2 1.
For O=C(O)/C=C\C(=O)NCc1cccnc1 the results were BoNT-F LC inh -6, FBA Mtb inh 3, GDH-TPI inh 4, Anthrax LF inh2 3, Autofluor counter 3617 and BoNT-A LC inh2 0.
For O=C(c1cccc(NC2=NC3CS(=O)(=O)CC3S2)c1)N1CCN(c2cccc(Cl)c2)CC1 (stereo unspecified) the results were BoNT-F LC inh -8, FBA Mtb inh 1, GDH-TPI inh -4, Anthrax LF inh2 -11, Autofluor counter 5658 and BoNT-A LC inh2 -1.
For CCOC(=O)c1nn(-c2ccccc2)c(C#N)c1N the results were BoNT-F LC inh -1, FBA Mtb inh active, GDH-TPI inh 10, Anthrax LF inh2 -1, Autofluor counter 2015 and BoNT-A LC inh2 0.
For O=C(Nc1nnc(SCc2ccc(Cl)cc2)s1)c1ccco1 the results were BoNT-F LC inh -24, FBA Mtb inh -2, GDH-TPI inh 32*, Anthrax LF inh2 -4, Autofluor counter 4957 and BoNT-A LC inh2 -1.
C/C=C/c1ccc(O)c(OC)c1 was read as BoNT-F LC inh -5, FBA Mtb inh -1, GDH-TPI inh 1, Anthrax LF inh2 3, Autofluor counter 4833 and BoNT-A LC inh2 1.
